Measured values reported in PubChem BioAssay (Tox21).
Values without a mark were called inactive. Records with an inconclusive call do not appear. A call without a number means that no potency is given here. Calls of active or inactive are those of the source. Unless noted, the call rests on the fitted dose curve; in most records, active means well fitted curve in the direction sought with a large enough effect in the repeat runs; inconclusive means weak or mixed curves; inactive means no such curve, though single readings can be large; an effect the other way counts as inactive or inconclusive.

Experiments:
[1] = qHTS assay for small molecule agonists of the p53 signaling pathway (AID 651631; calls by dose curve; further: nearly all actives have a fitted effect of over 15% in size)
In short: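 Quantitative high-throughput format: 4,000 p53RE-bla HCT-116 cells/well, 5 h pre-incubation, 16 h compound exposure at 37 °C, 2 h room-temperature substrate step, fluorescence intensity measured.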

[2] = qHTS assay for small molecules that induce genotoxicity in human embryonic kidney cells expressing luciferase-tagged ATAD5 (AID 651632); further: nearly all actives have a fitted effect of over 15% in size
In short: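 Increased luciferase signal from ATAD5-tagged reporter cells indicates DNA-damage-driven ATAD5 induction. HEK293T cells are treated for 16 hr at 37C before detection with Amplite.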

[3] = qHTS assay for small molecule agonists of the p53 signaling pathway - cell viability (AID 651633; calls by dose curve;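 further: p53RE-bla HCT reporter cells with a stable beta-lactamase p53 reporter; series mostly up to about 83 µM; nearly all actives have a fitted effect of over 30% in size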)
In short: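 Viability counter-read: CellTiter-Glo luminescence (30 min, room temperature) in the same p53RE-bla plates. These plates had been exposed to compounds for 16 h at 37 C.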

[4] = qHTS assay for small molecules that induce genotoxicity in human embryonic kidney cells expressing luciferase-tagged ATAD5 - cell viability (AID 651634; calls by dose curve; further: nearly all actives have a fitted effect of over 25% in size)
In short: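 Cytotoxicity counterscreen in HEK293T cells bearing an ATAD5-luciferase reporter: live-cell protease activity measured by CellTiter-Fluor fluorescence after 15.5 hr compound exposure.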

[5] = qHTS assay for small molecule disruptors of the mitochondrial membrane potential - cell viability (AID 720634; calls by dose curve;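 further: human HepG2 liver cancer cells; series mostly up to about 83 µM; nearly all actives have a fitted effect of over 20% in size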)
In short: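 After overnight attachment at 37 C, HepG2 cells received compound or DMSO vehicle for 1 hr. Viability is then taken from ATP-driven luminescence following a 30 min room-temperature CellTiter-Glo step.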

[6] = qHTS assay for small molecule disruptors of the mitochondrial membrane potential (AID 720635); further: potency means the concentration at half of the fitted maximal effect
In short: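 Mitochondrial membrane potential tracked with Mito-MPS dye, red aggregates (ex 540/em 590 nm) against green monomers (ex 490/em 535 nm). Compound treatment 1 hr at 37C, dye 30 min in HepG2.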

[7] = qHTS assay to test for compound auto fluorescence at 590 nm (red) in HepG2 cells (AID 720674)
In short: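 Red autofluorescence (Ex/Em 540/590 nm, Rose Bengal sodium equivalents) was measured in HepG2 cells, 2,000 per well in MEM plus 10% FBS, plated overnight at 37 C. Readings were taken 1 hr after adding 23 nL compound or DMSO, at 37 C and 5% CO2.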

[8] = qHTS assay to test for compound auto fluorescence at 535 nm (green) in HepG2 cells (AID 720675)
[9] = qHTS assay to test for compound auto fluorescence at 460 nm (blue) in HEK293 cells (AID 720678)
In short: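 Measured: blue fluorescence (Ex 405/Em 460 nm) of compound-treated HEK293 cells, incubated overnight at 37C with 5% CO2 and scaled to triamterene equivalents.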

[10] = qHTS assay to test for compound auto fluorescence at 590 nm (red) in HEK293 cells (AID 720679)
In short: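 Using HEK293 cells at 2,000 per well, the screen added 23 nL of each compound after cell attachment and incubated overnight (37C, 5% CO2). The plate reader then captured red-label fluorescence, Ex/Em 540/590nm.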

[11] = qHTS assay to test for compound auto fluorescence at 535 nm (green) in HEK293 cells (AID 720680)
[12] = qHTS assay to test for compound auto fluorescence at 460 nm (blue) in HEK293 cell free culture (AID 720681)
In short: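 Blue fluorescence (Ex 405/Em 460 nm, triamterene-equivalent) was read immediately after pin transfer of compound or DMSO into medium (DMEM, 10% FBS) without cells.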

[13] = qHTS assay to test for compound auto fluorescence at 535 nm (green) in HEK293 cell free culture (AID 720682)
In short: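 Measurement is a direct plate read of green fluorescence (485 nm in, 535 nm out) after compound addition to serum-supplemented DMEM lacking cells, with fluorescein used to express intensities.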

[14] = qHTS assay to test for compound auto fluorescence at 590 nm (red) in HEK293 cell free culture (AID 720683)
In short: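 Red-channel autofluorescence of compounds in culture medium (DMEM, 10% FBS), no cells, measured at 540/590 nm. Rose Bengal sodium is the reference fluorophore for equivalence.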

[15] = qHTS assay to test for compound auto fluorescence at 590 nm (red) in HepG2 cell free culture (AID 720684)
In short: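 Steps: dispense MEM/10% FBS medium, no cells; pin compound or DMSO vehicle; read red channel, Ex/Em 540/590 nm. Output given as Rose Bengal sodium equivalents.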

[16] = qHTS assay to test for compound auto fluorescence at 460 nm (blue) in HepG2 cell free culture (AID 720685)
In short: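 Compound (23 nL) or DMSO pinned into cell-free MEM with 10% FBS; blue fluorescence read at 405/460 nm excitation/emission, expressed as auto-fluorescence equivalency to triamterene.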

[17] = qHTS assay to test for compound auto fluorescence at 535 nm (green) in HepG2 cell free culture (AID 720686)
[18] = qHTS assay to test for compound auto fluorescence at 460 nm (blue) in HepG2 cells (AID 720687)
In short: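 Blue-channel autofluorescence (Ex/Em 405/460 nm, triamterene-equivalent) was measured after 1 hr compound exposure at 37 C, 5% CO2. Cells were HepG2, plated overnight at 37 C in MEM plus 10% FBS.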

[19] = target: Glucocorticoid receptor (Homo sapiens) (UniProt P04150); assay: qHTS assay to identify small molecule agonists of the glucocorticoid receptor (GR) signaling pathway (AID 720691; active means well fitted activation curve with a large enough effect in the signal ratio in the repeat runs, not every such curve was filed as active; the % refers to the signal ratio)
In short: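 Agonist mode in a HeLa line carrying a GRE-controlled beta-lactamase reporter. Compounds act for 18 h at 37 C before a 2 h room-temperature FRET substrate step and fluorescence reading.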

[20] = target: Glucocorticoid receptor (Homo sapiens) (UniProt P04150); assay: qHTS assay to identify small molecule antagonists of the glucocorticoid receptor (GR) signaling pathway (AID 720692; active means well fitted inhibition curve with a large enough effect in the signal ratio in the repeat runs, not every such curve was filed as active; the % refers to the signal ratio)
In short: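 Cells plated, rested 4 h at 37 C/5% CO2; compounds in DMSO pin-transferred; dexamethasone added to 5 nM final; 18 h at 37 C; B/G FRET substrate added, 2 h room temperature; fluorescence measured.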

Sequence of Glucocorticoid receptor (Homo sapiens) (P04150 whole entry, looked up): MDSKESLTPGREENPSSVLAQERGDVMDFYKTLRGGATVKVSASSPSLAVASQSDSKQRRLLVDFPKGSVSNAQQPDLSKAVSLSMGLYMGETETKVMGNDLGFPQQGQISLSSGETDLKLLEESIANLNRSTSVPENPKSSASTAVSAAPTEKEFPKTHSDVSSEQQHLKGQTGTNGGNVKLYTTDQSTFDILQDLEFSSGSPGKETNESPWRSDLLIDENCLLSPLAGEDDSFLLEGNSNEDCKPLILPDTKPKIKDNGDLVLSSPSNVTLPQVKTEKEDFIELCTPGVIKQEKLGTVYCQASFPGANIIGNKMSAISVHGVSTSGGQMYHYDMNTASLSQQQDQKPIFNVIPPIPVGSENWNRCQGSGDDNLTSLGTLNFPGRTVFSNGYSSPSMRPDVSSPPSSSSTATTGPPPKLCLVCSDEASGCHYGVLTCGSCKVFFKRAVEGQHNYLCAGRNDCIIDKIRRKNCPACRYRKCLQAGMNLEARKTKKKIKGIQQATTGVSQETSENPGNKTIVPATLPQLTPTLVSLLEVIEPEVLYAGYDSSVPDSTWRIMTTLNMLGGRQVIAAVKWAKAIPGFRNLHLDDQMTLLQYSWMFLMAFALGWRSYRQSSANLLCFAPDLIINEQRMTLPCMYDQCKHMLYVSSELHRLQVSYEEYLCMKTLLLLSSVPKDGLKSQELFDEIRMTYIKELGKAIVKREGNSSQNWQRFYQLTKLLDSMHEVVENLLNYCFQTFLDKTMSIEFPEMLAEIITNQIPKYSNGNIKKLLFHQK

In the case of `Cc1cccc(C)c1NC(=O)CN1CCCC1`, the Potency [1] was “inactive”, the Potency [2] was “inactive” and the Potency [3] was “inactive”. The Potency [4] was “inactive”, the Potency [5] was “inactive” and the Potency [6] was “inactive”. The outcome [7] was “inactive”, the outcome [8] was “inactive” and the Potency [9] was “inactive”. The outcome [10] was “inactive”, the outcome [11] was “inactive” and the Potency [12] was “inactive”. For the same compound, the outcome [13] was “inactive”, the outcome [14] was “inactive” and the outcome [15] was “inactive”. The outcome [16] was “inactive”, the outcome [17] was “inactive” and the outcome [18] was “inactive”. For the same compound, the Potency [19] was “inactive” and the Potency [20] was “inactive”.
In the case of `CCCCCCCCCCCCCCCCN`, the Potency [1] was “inactive”, the Potency [2] was “inactive” and the Potency [3] was “inactive”. For the same compound, the Potency [4] was “inactive”, the Potency [5] was “inactive” and the Potency [6] was “inactive”. For the same compound, the outcome [7] was “inactive”, the outcome [8] was “inactive” and the Potency [9] was “inactive”. For the same compound, the outcome [10] was “inactive”, the outcome [11] was “inactive” and the outcome [13] was “inactive”. For the same compound, the outcome [14] was “inactive”, the outcome [15] was “inactive” and the outcome [16] was “inactive”. For the same compound, the outcome [17] was “inactive”, the outcome [18] was “inactive” and the Potency [19] was “inactive”.
With `NC(=O)c1ccccc1C(N)=O` the Potency [1] was “inactive”, the Potency [2] was “inactive” and the Potency [3] was “inactive”. For the same compound, the Potency [4] was “inactive”, the Potency [5] was “inactive” and the Potency [6] was 61.4 µM (active). For the same compound, the outcome [7] was “inactive”, the outcome [8] was “inactive” and the outcome [10] was “inactive”. For the same compound, the outcome [11] was “inactive”, the Potency [12] was “inactive” and the outcome [13] was “inactive”. For the same compound, the outcome [14] was “inactive”, the outcome [15] was “inactive” and the outcome [16] was “inactive”. The outcome [17] was “inactive” and the outcome [18] was “inactive”.
For `CO[C@@H]1[C@@H](O[C@@H]2O[C@H](C)[C@@H](O[C@H]3C[C@@](C)(O)[C@@H](O)[C@H](C)O3)[C@H](N(C)C)[C@H]2O)[C@@H](CC=O)C[C@@H](C)[C@@H](O[C@@H]2CC[C@H](N(C)C)[C@@H](C)O2)/C=C/C=C/C[C@@H](C)OC(=O)C[C@H]1OC(C)=O`, the Potency [1] was “inactive”, the Potency [2] was “inactive” and the Potency [3] was “inactive”. For the same compound, the Potency [4] was “inactive”, the Potency [5] was “inactive” and the Potency [6] was “inactive”. The outcome [7] was “inactive”, the outcome [8] was “inactive” and the Potency [9] was “inactive”. The outcome [10] was “inactive”, the outcome [11] was “inactive” and the Potency [12] was “inactive”. The outcome [13] was “inactive”, the outcome [14] was “inactive” and the outcome [15] was “inactive”. The outcome [16] was “inactive” and the outcome [17] was “inactive”.
In the case of `O=C1C=CCCC1`, the Potency [1] was “inactive”, the Potency [2] was “inactive” and the Potency [3] was “inactive”. For the same compound, the Potency [4] was “inactive”, the Potency [5] was “inactive” and the Potency [6] was “inactive”. The outcome [7] was “inactive”, the outcome [8] was “inactive” and the Potency [9] was “inactive”. For the same compound, the outcome [10] was “inactive”, the outcome [11] was “inactive” and the Potency [12] was “inactive”. The outcome [13] was “inactive”, the outcome [14] was “inactive” and the outcome [15] was “inactive”. For the same compound, the outcome [16] was “inactive”, the outcome [17] was “inactive” and the outcome [18] was “inactive”.
With `CCC(CC)C(=O)O` the Potency [1] was “inactive”, the Potency [2] was “inactive” and the Potency [3] was “inactive”. For the same compound, the Potency [4] was “inactive”, the Potency [5] was “inactive” and the Potency [6] was “inactive”. The outcome [7] was “inactive”, the outcome [8] was “inactive” and the Potency [9] was “inactive”. The outcome [10] was “inactive”, the outcome [11] was “inactive” and the Potency [12] was “inactive”. The outcome [13] was “inactive”, the outcome [14] was “inactive” and the outcome [15] was “inactive”. The outcome [17] was “inactive”, the Potency [19] was “inactive” and the Potency [20] was “inactive”.
With `O=C(O)c1ccccc1-n1cc(C(=O)O)c(=O)c2cc(Nc3c(F)cc(F)cc3Cl)c(Cl)cc21` the Potency [1] was “inactive”, the Potency [2] was “inactive” and the Potency [3] was “inactive”. The Potency [4] was “inactive”, the Potency [5] was “inactive” and the Potency [6] was “inactive”. The outcome [7] was “inactive”, the outcome [8] was “inactive” and the Potency [9] was “inactive”. The outcome [10] was “inactive”, the outcome [11] was “inactive” and the Potency [12] was “inactive”. The outcome [13] was “inactive”, the outcome [14] was “inactive” and the outcome [15] was “inactive”. The outcome [16] was “inactive”, the outcome [17] was “inactive” and the Potency [19] was “inactive”. For the same compound, the Potency [20] was “inactive”.
